ChEMBL document CHEMBL1157539, “Thousands of chemical starting points for antimalarial lead identification” (Nature, 2010)

Each compound was assayed on Plasmodium falciparum (assay: GSK_TCMDC: Inhibition of Plasmodium falciparum 3D7 in whole red blood cells, using parasite LDH activity as an index of growth. Test compounds present at 2uM).
Type: functional
Work on O=C(Nc1ccc(N2CCN(Cc3ccccc3Cl)CC2)cc1)c1ccc([N+](=O)[O-])o1 yielded an Inhibition of 91%. For CC(=NNC(S)=NC(c1ccccc1)c1ccccc1)c1ccccn1, the Inhibition was 98%. Cc1cc(C(=O)N[C@H]2CCN(Cc3ccc(OCCCN(C)C)cc3)C2)ccc1Br.O=C(O)C(F)(F)F showed an Inhibition of 97%. Work on Cc1ccc(C)c2sc(N(CCCn3ccnc3)C(=O)C=Cc3cccs3)nc12.Cl yielded an Inhibition of 100%. For CCCCCc1cc(O)c2c(c1)OC(C)(C)C=C2C1=CCN(Cc2ccsc2)CC1, the Inhibition was 98%. Work on CCOc1cc(C(=O)N[C@@H](Cc2ccccc2)[C@H](O)CNCc2cc(OC)cc(OC)c2)cc(N2CCCCS2(=O)=O)c1.Cl yielded an Inhibition of 100%. In the case of Cc1nc2ccc(Nc3nccc(-c4c(-c5cccc(NC(=O)c6c(F)cccc6F)c5)nn5ccccc45)n3)cc2nc1C, the Inhibition is reported as 91%. With O=[N+]([O-])c1cc(/C=N/Nc2nc3nonc3nc2Nc2ccc(F)cc2)c(Cl)cc1Cl the Inhibition was 98%. With Cc1cccc2nc(-c3ccc(-c4cccc(CNCCNC(=O)c5ccnn5C)c4)cc3)[nH]c12.O=C(O)C(F)(F)F the Inhibition was 100%. CO/C(=C\C=C\c1cc2cc(Cl)c(Cl)cc2[nH]1)C(=O)Nc1ccc(NCCN(C)C)nc1.Cl gave an Inhibition of 93%. Work on Cc1nc2nc(N)nc(N)c2c(C)c1Cc1ccc(O)cc1.Cl yielded an Inhibition of 94%. Work on Cc1ccc(NC(=O)c2ccc3ncccc3c2)cc1OC1CCN(C(C)C)C1.O=C(O)C(F)(F)F (stereo not given) yielded an Inhibition of 95%. Compound COc1c(C2CCN(CCCCNC(=O)c3ccc(-c4ccc(C(F)(F)F)cc4)c(C(=O)OC(C)C)c3)CC2)ccc2c1CCCC2 has an Inhibition of 90%. CC(=O)Nc1nc(C(=O)Nc2cccc(-c3cccc(-c4nc5cc(F)ccc5[nH]4)c3)c2)cs1 was tested, and the Inhibition was 100%. Cc1ccc2c(c1)C1(CC(=O)N(CCc3scnc3C)C1=O)C(=O)N2Cc1ccccc1 (stereo not given) was tested, and the Inhibition was 83%. Cn1cncc1C(=O)Nc1cccc(-c2ccc(-c3nc4cc(F)ccc4[nH]3)cc2)c1 showed an Inhibition of 100%. Work on CN(c1ncc(-c2cccc(CNCc3ccccc3O)c2)cn1)C1CCCCC1 yielded an Inhibition of 95%. Cc1cccc2nc(-c3ccc(-c4ccc(CNCc5ccc(CN)cc5)cc4)cc3)[nH]c12.O=C(O)C(F)(F)F showed an Inhibition of 100%. Cc1cc(Nc2ccc(C(C)(C)C)cc2)c2[nH]ncc2n1.Cl showed an Inhibition of 83%. With O=C(Nc1ccc(-c2ccccc2)s1)N[C@H]1CCN(Cc2ccc(OCCCN3CCCCC3)cc2)C1 the Inhibition was 100%. With O=C(CCC1CCCC1)N(Cc1ccc(-c2ccc(CNCCc3ccccn3)cc2)cc1)CC1CCCCN1.O=C(O)C(F)(F)F (stereo not given) the Inhibition was 95%. With CCN1CCC(N(Cc2ccc(-c3ccc(C(F)(F)F)cc3)cc2)C(=O)CCCCn2c(CCc3cccc(F)c3F)nc(=O)c3ccccc32)CC1 the Inhibition was 90%. Cc1ccc(Nc2ccnc3ccc(C(F)(F)F)cc23)cc1O.O=C(O)C(F)(F)F gave an Inhibition of 100%. For Cc1nc(C)c(-c2ccc(Cl)cc2Cl)c(O)c1Br, the Inhibition was 87%. With COc1cc(OC)c(NC(=O)C2c3ccccc3C(=O)N(CC(C)C)C2c2cccs2)cc1Cl (stereo not given) the Inhibition was 100%. Compound O=C(Nc1ccc(Br)cc1)c1cc(Br)ccc1NS(=O)(=O)c1ccc(C(F)(F)F)cc1 has an Inhibition of 100%. COc1ccc(NC(=O)c2cn(-c3ccc(C(C)(C)C)cc3)nc2C)cc1N1CCN(C)CC1 showed an Inhibition of 96%. Work on N#Cc1ccc(N2CCN(Cc3cccc(-c4ccc(-c5nc6cc(C(F)(F)F)ccc6[nH]5)cc4)c3)CC2)nc1.O=C(O)C(F)(F)F yielded an Inhibition of 100%. Compound COc1ccccc1CN1CCC(CNC(=O)c2cc(-c3cccc(C(F)(F)F)c3)cs2)C1.O=C(O)C(F)(F)F (stereo not given) has an Inhibition of 84%. Work on COc1ccc(Nc2nc(N/N=C/c3ccc(O)cc3)nc(Nc3ccc([N+](=O)[O-])cc3)n2)cc1 yielded an Inhibition of 93%. Cc1nc2ccccc2c(=O)n1/N=C/c1ccccc1[N+](=O)[O-] showed an Inhibition of 94%. COC(=O)c1ccc2nc(-c3ccc(C(=O)NCc4ccc(Cl)c(Cl)c4)cc3)[nH]c2c1 showed an Inhibition of 95%. CC(C)COc1ccc(Cl)cc1Cc1ccc(-c2nc3ccc(F)cc3[nH]2)o1 was tested, and the Inhibition was 97%. Work on CC(=O)c1ccccc1OCCSc1nnc(Cc2cccs2)n1C1CCCCC1 yielded an Inhibition of 87%. Work on CCc1nc2nc(C)cc(Nc3ccc4c(c3)OCCO4)n2n1 yielded an Inhibition of 88%. Cl.O=C(NCCCCN1CCC(c2ccc3c(c2O)CCCC3)CC1)c1ccc(NC(=O)c2ccc(Cl)cc2)cc1 was tested, and the Inhibition was 100%. O=C(/C=C/c1ccc(Cl)c(Cl)c1)NCCCCCN1CCC(C(=O)Nc2ccc(Cl)cc2)CC1 was tested, and the Inhibition was 100%. CCc1c[nH]c2c(N3CCCC3=O)cc(C(=O)N[C@@H](Cc3ccccc3)[C@H](O)CNC(C)(C)c3cccc(OC)c3)cc12 was tested, and the Inhibition was 93%. COc1ccc(-c2ccc(NC(=O)c3ccc(C#N)cc3)cc2)cc1CN1CCN(C)CC1.O=C(O)C(F)(F)F gave an Inhibition of 93%. Work on COc1cc(CN/C(=N/c2ccc(-c3ccccc3)cc2)Nc2ccc(C#N)cc2O)cc(OC)c1 yielded an Inhibition of 95%.
